Most compounds without a hit are left out; they make up all but 28% or so of the library.
CYP2C19 activ = increases human CYP2C19 enzyme activity; P33261; recombinant CYP2C19, luciferin-H EGE luminescence; hits give high values; 0 = fully inhibited enzyme, 1 = untreated enzyme; activation factor at 5 µM; 96,000 tested, under 10 active; AID 1025;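 active means activation factor of at least 2 at 5 µM in the primary screen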
CYP2C9 inhib = blocks human cytochrome P450 2C9. P11712. CYP2C9 Supersomes, luciferin-H conversion, luminescence. inhibition, % at 5 µM. 96,000 compounds, 20% hits;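 active means blocking of liver enzyme CYP2C9 beyond about 50% at 5 µM, limit read from the data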
Target sequence (P11712 whole entry, looked up): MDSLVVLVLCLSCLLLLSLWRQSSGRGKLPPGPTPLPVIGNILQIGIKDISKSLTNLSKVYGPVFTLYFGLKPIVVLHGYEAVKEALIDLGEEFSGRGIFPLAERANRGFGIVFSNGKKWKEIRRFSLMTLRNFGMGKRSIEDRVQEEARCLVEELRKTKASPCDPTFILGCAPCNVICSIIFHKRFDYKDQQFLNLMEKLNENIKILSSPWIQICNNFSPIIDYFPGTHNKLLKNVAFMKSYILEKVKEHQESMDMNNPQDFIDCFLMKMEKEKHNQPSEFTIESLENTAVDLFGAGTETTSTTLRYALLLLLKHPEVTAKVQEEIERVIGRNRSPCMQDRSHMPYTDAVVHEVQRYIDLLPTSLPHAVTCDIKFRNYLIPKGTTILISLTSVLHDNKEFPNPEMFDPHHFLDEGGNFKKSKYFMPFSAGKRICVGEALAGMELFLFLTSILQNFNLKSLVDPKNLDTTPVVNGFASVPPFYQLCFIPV
CD11b adhes inh = blocks human CD11b/CD18 adhesion to fibrinogen; P05107+P11215; K562 CD11b/CD18 adhesion to fibrinogen, ATPlite luminescence; Mn2+ added to activate the integrin; inhibition, % at 10 µM; 93,000 compounds, 0.54% hits; AID 1497;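 active means primary inhibition of 50% or more at 10 µM, then 40% or more on retest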
CYP2C19 inhib = blocks human cytochrome P450 2C19 | P33261 | 96,000 compounds, 21% hits | inhibition, % at 5 µM | CYP2C19 Supersomes, luciferin-H EGE luminescence, 30 min | AID 778;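 active means CYP2C19 inhibition above a set limit at 5 µM in the primary screen, cut at about 50% in these data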
Mac1 fbg enh = enhancers of human CD11b/CD18 binding to fibrinogen; K562 CD11b/CD18 adhesion to fibrinogen, ATPlite luminescence; 93,000 compounds, 0.07% hits; activation, % at 10 µM; AID 1499;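 active means 10 µM primary screen giving 50% or more activity, confirmed by 40% or more on retest at that dose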
CYP2C9 act = CYP2C9 (human) activation. P11712. AID 1024. activation factor at 5 µM. recombinant CYP2C9, luciferin-H conversion, luminescence; hits give high values; factor 1 = untreated enzyme, 0 = blocked. 96,000 compounds, 1.4% hits;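 active means activation factor of 2 or more for CYP2C9 at a 5 µM dose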
A number is an active result.

O=C(CC1Sc2ncnn2C1=O)Nc1ccccc1 (centres undefined) was read as CYP2C19 activ inactive, CYP2C9 inhib inactive, CD11b adhes inh inactive, CYP2C19 inhib inactive, Mac1 fbg enh inactive and CYP2C9 act inactive.
CN1CCN(Cc2c(O)ccc3occ(C(=O)c4ccccc4)c23)CC1 was read as CYP2C19 activ inactive, CYP2C9 inhib inactive, CD11b adhes inh inactive, CYP2C19 inhib 99, Mac1 fbg enh inactive and CYP2C9 act inactive.
For Fc1ccc(-c2nnc(CN3CCN(c4ncc(C(F)(F)F)cc4Cl)CC3)o2)cc1 the results were CYP2C19 activ inactive, CYP2C9 inhib inactive, CD11b adhes inh inactive, CYP2C19 inhib inactive, Mac1 fbg enh inactive and CYP2C9 act inactive.
Screening Cc1cc(=O)n2nc(-c3ccccc3)sc2c1C#N returned CYP2C19 activ inactive, CYP2C9 inhib inactive, CD11b adhes inh inactive, CYP2C19 inhib inactive, Mac1 fbg enh inactive and CYP2C9 act inactive.
`CC(=O)N1CCC2(CC1)C(C#N)=C(N)Oc1n[nH]c(CSc3ccc(C)cc3)c12` gave CYP2C19 activ inactive, CYP2C9 inhib 53, CD11b adhes inh inactive, CYP2C19 inhib inactive, Mac1 fbg enh inactive and CYP2C9 act inactive.
For CCC(Sc1nc2ccc(N)cc2s1)C(=O)Nc1nccs1 (centres undefined) the results were CYP2C19 activ inactive, CYP2C9 inhib 62, CD11b adhes inh inactive, CYP2C19 inhib 77, Mac1 fbg enh inactive and CYP2C9 act inactive.
For c1cnc2c(OCc3nc4ccccc4[nH]3)cccc2c1 the results were CYP2C19 activ inactive, CYP2C9 inhib inactive, CD11b adhes inh inactive, CYP2C19 inhib 94.8, Mac1 fbg enh inactive and CYP2C9 act inactive.
For c1ccc(CCNc2nnnn2-c2ccccc2)cc1 the results were CYP2C19 activ inactive, CYP2C9 inhib inactive, CD11b adhes inh inactive, CYP2C19 inhib 58, Mac1 fbg enh inactive and CYP2C9 act inactive.
`CCc1ccc(Cn2nnc(C(=O)Nc3ccc(OC)cc3OC)c2N)cc1` gave CYP2C19 activ inactive, CYP2C9 inhib inactive, CD11b adhes inh inactive, CYP2C19 inhib inactive, Mac1 fbg enh inactive and CYP2C9 act 3.4.
For CN1CCN(C(=O)c2cc3nc(-c4ccc(F)cc4)cc(C(F)(F)F)n3n2)CC1 the results were CYP2C19 activ inactive, CYP2C9 inhib inactive, CD11b adhes inh inactive, CYP2C19 inhib inactive, Mac1 fbg enh inactive and CYP2C9 act inactive.
For C=CCNC(=O)CN(c1ccc(F)c(Cl)c1)S(C)(=O)=O the results were CYP2C19 activ inactive, CYP2C9 inhib inactive, CD11b adhes inh inactive, CYP2C19 inhib 56.8, Mac1 fbg enh inactive and CYP2C9 act inactive.
Screening O=C(Nc1ccc(N2CCN(C(=O)c3ccco3)CC2)cc1)c1ccccc1F returned CYP2C19 activ inactive, CYP2C9 inhib inactive, CD11b adhes inh inactive, CYP2C19 inhib inactive, Mac1 fbg enh inactive and CYP2C9 act inactive.
COc1ccccc1OCc1ccc(C(=O)n2nc(C)c(Cl)c2C)o1 was read as CYP2C19 activ inactive, CYP2C9 inhib inactive, CD11b adhes inh inactive, CYP2C19 inhib inactive, Mac1 fbg enh inactive and CYP2C9 act inactive.
Screening CCCCCCCCOC(=O)C(NC(=O)CCC(=O)Nc1ccc(S(N)(=O)=O)cc1)C(O)c1ccccc1 (centres undefined) returned CYP2C19 activ inactive, CYP2C9 inhib 62.5, CD11b adhes inh inactive, CYP2C19 inhib 53.9, Mac1 fbg enh inactive and CYP2C9 act inactive.
CCOC(=O)c1ccc(NC(=O)CSc2nnnn2CCCO)cc1 was read as CYP2C19 activ inactive, CYP2C9 inhib inactive, CD11b adhes inh inactive, CYP2C19 inhib 57.6, Mac1 fbg enh inactive and CYP2C9 act inactive.
COCCN1Cc2cccc(C(=O)N3CCN(c4cc(C)ccc4C)CC3)c2C1=O was read as CYP2C19 activ inactive, CYP2C9 inhib 71, CD11b adhes inh inactive, CYP2C19 inhib 75, Mac1 fbg enh inactive and CYP2C9 act inactive.
For Cc1n[nH]c(=S)n1/N=C/c1ccc(-c2ccccc2[N+](=O)[O-])o1 the results were CYP2C19 activ inactive, CYP2C9 inhib inactive, CD11b adhes inh inactive, CYP2C19 inhib inactive, Mac1 fbg enh inactive and CYP2C9 act inactive.
`Cc1ccc(-c2nc3cccnc3o2)cc1NC(=O)COc1ccc(C(C)(C)C)cc1` gave CYP2C19 activ inactive, CYP2C9 inhib 55, CD11b adhes inh inactive, CYP2C19 inhib inactive, Mac1 fbg enh inactive and CYP2C9 act inactive.
For CS(=O)(=O)N(CC(=O)Nc1cccnc1)c1ccc2c(c1)OCCO2 the results were CYP2C19 activ inactive, CYP2C9 inhib inactive, CD11b adhes inh inactive, CYP2C19 inhib inactive, Mac1 fbg enh inactive and CYP2C9 act inactive.
Screening CCN(C(C)=O)c1nnc(CSc2nc3ccccc3s2)s1 returned CYP2C19 activ inactive, CYP2C9 inhib inactive, CD11b adhes inh inactive, CYP2C19 inhib 88.4, Mac1 fbg enh inactive and CYP2C9 act inactive.
For CC(C)C(OC(=O)c1ccco1)C(=O)NC1CCCCC1 (centres undefined) the results were CYP2C19 activ inactive, CYP2C9 inhib inactive, CD11b adhes inh inactive, CYP2C19 inhib 80, Mac1 fbg enh inactive and CYP2C9 act inactive.
Screening CC(C)NC(=O)Cn1nnc(-c2cccc(NC(=O)c3ccccc3F)c2)n1 returned CYP2C19 activ inactive, CYP2C9 inhib inactive, CD11b adhes inh inactive, CYP2C19 inhib inactive, Mac1 fbg enh inactive and CYP2C9 act inactive.
`O=C(c1ccccc1F)N1CCN(c2ccccc2)CC1` gave CYP2C19 activ inactive, CYP2C9 inhib inactive, CD11b adhes inh inactive, CYP2C19 inhib 50, Mac1 fbg enh inactive and CYP2C9 act inactive.
Cc1onc(-c2c(F)cccc2Cl)c1C(=O)Nc1ccc(S(=O)(=O)Nc2ncccn2)cc1 was read as CYP2C19 activ inactive, CYP2C9 inhib inactive, CD11b adhes inh inactive, CYP2C19 inhib inactive, Mac1 fbg enh inactive and CYP2C9 act inactive.
Screening CC(=O)Nc1cccc(NC(=O)c2oc3ccccc3c2C)c1 returned CYP2C19 activ inactive, CYP2C9 inhib inactive, CD11b adhes inh inactive, CYP2C19 inhib 53, Mac1 fbg enh inactive and CYP2C9 act inactive.
`CC(=O)c1ccc(N2C(=O)NC3(CCCCC3)C2=O)cc1` gave CYP2C19 activ inactive, CYP2C9 inhib inactive, CD11b adhes inh inactive, CYP2C19 inhib inactive, Mac1 fbg enh inactive and CYP2C9 act inactive.
Screening COCCCNC(=O)c1ccc(CS(=O)(=O)c2ccc(Br)cc2)o1 returned CYP2C19 activ inactive, CYP2C9 inhib inactive, CD11b adhes inh inactive, CYP2C19 inhib inactive, Mac1 fbg enh inactive and CYP2C9 act inactive.
`COc1ccc2cc(C(=O)NCc3ccco3)c(=Nc3ccc(C(=O)O)cc3)oc2c1` gave CYP2C19 activ inactive, CYP2C9 inhib inactive, CD11b adhes inh inactive, CYP2C19 inhib inactive, Mac1 fbg enh inactive and CYP2C9 act inactive.
For COc1cccc(CC2CC(=O)N(CCc3ccc4c(c3)OCO4)C2=O)c1 (centres undefined) the results were CYP2C19 activ inactive, CYP2C9 inhib inactive, CD11b adhes inh inactive, CYP2C19 inhib 96, Mac1 fbg enh inactive and CYP2C9 act inactive.
For c1ccc2c(c1)OCC(c1nn3c(Cn4nnc5ccccc54)nnc3s1)O2 (centres undefined) the results were CYP2C19 activ inactive, CYP2C9 inhib inactive, CD11b adhes inh inactive, CYP2C19 inhib inactive, Mac1 fbg enh inactive and CYP2C9 act inactive.
O=C1CN(CC(=O)N2CCCCC2)c2ccccc2O1 was read as CYP2C19 activ inactive, CYP2C9 inhib inactive, CD11b adhes inh inactive, CYP2C19 inhib inactive, Mac1 fbg enh inactive and CYP2C9 act inactive.

High-throughput results: PubChem, Sanford-Burnham Center for Chemical Genomics
